According to PubChem BioAssay (Tox21):
Inconclusive results are not listed. Activity calls are given as the source filed them. Unless noted, the call rests on the fitted dose curve; in most records, active means well fitted curve in the direction sought with a large enough effect in the repeat runs; inconclusive means weak or mixed curves; inactive means no such curve, though single readings can be large; an effect the other way counts as inactive or inconclusive.

Assays:
[1] = qHTS assay to identify small molecule antagonists of the vitamin D receptor (VDR) signaling pathway - cell viability counter screen (AID 743225); further: nearly all actives have a fitted effect of over 50% in size
Procedure, shortened: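 Viability counter screen run in the same wells as the beta-lactamase reporter assay: HEK 293T VDR-UAS-bla cells, 16 h compound exposure at 37C with 3 nM (final) 1-alpha,25-dihydroxyvitamin D3. CellTiter-Glo luminescence, 30 min, room temperature.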

[2] = qHTS assay to identify small molecule agonists of the NFkB signaling pathway (AID 1159509; active means well fitted curve in the direction sought with a large enough effect in the signal ratio in the repeat runs, not every such curve was filed as active; the % refers to the signal ratio; further: series mostly up to about 61 µM)
Procedure, shortened: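 Beta-lactamase reporter assay run in quantitative high-throughput format on an NF-kB-responsive ME-180 line, with 5 hr compound treatment and a FRET-based blue/green fluorescence readout.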

[3] = qHTS assay to identify small molecule agonists of the NFkB signaling pathway - cell viability counter screen (AID 1159515; calls by dose curve; further: series mostly up to about 61 µM; nearly all actives have a fitted effect of over 55% in size)
Procedure, shortened: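 Plate 2,000 NFkB-bla ME-180 cells/well; incubate overnight. Add compounds, 5 hr at 37 C. Add FRET substrate, 1.5 hr RT. Add CellTiter-Glo, 30 min RT; read luminescence.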

[4] = qHTS assay to identify small molecule agonists of the endoplasmic reticulum stress response signaling pathway (AID 1159516; active means well fitted activation curve with a large enough effect in the signal ratio in the repeat runs, not every such curve was filed as active; the % refers to the signal ratio)
Procedure, shortened: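 Beta-lactamase expression from the ER stress response element in HeLa reporter cells is quantified with the LiveBLAzer B/G FRET substrate, read at 405 nm excitation after 2 hr at room temperature, following 5 hr compound treatment at 37 C.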

[5] = qHTS assay to identify small molecule agonists of the endoplasmic reticulum stress response signaling pathway - cell viability counter screen (AID 1159517; calls by dose curve; further: series mostly up to about 61 µM; nearly all actives have a fitted effect of over 50% in size)
Procedure, shortened: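 After overnight attachment, ESRE-bla HeLa cells were treated with Tox21 library compounds for 5 hr. CellTiter-Glo luminescence, read 30 min post-addition at room temperature, reported viability.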

[6] = qHTS assay to identify small molecule antagonists of the retinoid-related orphan receptor gamma (ROR-gamma) signaling pathway - cell viability counter screen (AID 1159520); further: nearly all actives have a fitted effect of over 50% in size
Procedure, shortened: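 Cytotoxicity was read from cellular ATP (CellTiter-Glo luminescence) after 16 hr at 37 C with 1 uM doxycycline induction. The inducer was added 2 hr after compound transfer to Tet-on ROR gamma CHO cells.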

[7] = qHTS assay to identify small molecule agonists of the AP-1 signaling pathway - cell viability counter screen (AID 1159525; calls by dose curve; further: nearly all actives have a fitted effect of over 55% in size)
Procedure, shortened: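 Intracellular ATP by Cell Titer Glo luminescence (30 min, RT) in the same ME-180 AP-1-bla wells after the 5 h compound exposure at 37 °C. Normalised to tetra n-octyl ammonium bromide and DMSO controls.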

[8] = qHTS assay to identify small molecule agonists of the AP-1 signaling pathway (AID 1159526; calls by dose curve)
[9] = target: Retinoic acid receptor RXR-alpha (Homo sapiens) (UniProt P19793); assay: qHTS assay to identify small molecule agonists of the RXR signaling pathway (AID 1159527; calls by dose curve; further: nearly all actives have a fitted effect of over 35% in size)
Retinoic acid receptor RXR-alpha (Homo sapiens), sequence (P19793 whole entry, looked up): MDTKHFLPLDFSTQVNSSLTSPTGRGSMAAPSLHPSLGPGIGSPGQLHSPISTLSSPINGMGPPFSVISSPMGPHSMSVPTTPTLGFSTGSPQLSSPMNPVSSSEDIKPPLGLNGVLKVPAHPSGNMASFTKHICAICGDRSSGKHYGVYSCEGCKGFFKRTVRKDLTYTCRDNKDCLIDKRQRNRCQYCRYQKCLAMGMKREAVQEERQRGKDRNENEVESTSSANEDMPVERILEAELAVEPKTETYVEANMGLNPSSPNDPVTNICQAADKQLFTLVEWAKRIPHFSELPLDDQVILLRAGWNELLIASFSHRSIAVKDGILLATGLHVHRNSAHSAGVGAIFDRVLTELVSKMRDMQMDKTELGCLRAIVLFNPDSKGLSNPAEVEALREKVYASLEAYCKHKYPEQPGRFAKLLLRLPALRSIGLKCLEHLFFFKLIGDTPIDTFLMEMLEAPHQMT
Procedure, shortened: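 Agonist mode; 9-cis retinoic acid positive control. HEK 293T UAS-bla reporter cells, 2% charcoal-stripped FBS, 16 hr compound exposure at 37 C/5% CO2. LiveBLAzer B/G FRET substrate 2 hr RT; ex 405, em 460/530 nm.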

[10] = qHTS assay to identify small molecule agonists of the RXR signaling pathway - cell viability counter screen (AID 1159529); further: series mostly up to about 77 µM; nearly all actives have a fitted effect of over 50% in size
Procedure, shortened: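 Luminescence from CellTiter-Glo (30 min, RT) measured viability in the same wells as the beta-lactamase reporter readout. Cells: GeneBLAzer RXR-alpha HEK 293T, 2% charcoal-stripped FBS. Compound exposure 16 hr, 37 C.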

[11] = qHTS assay to identify small molecule antagonists of the retinoid acid receptor (RAR) signaling pathway - cell viability counter screen (AID 1159551); further: nearly all actives have a fitted effect of over 35% in size
Procedure, shortened: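 Viability of C3RL4 cells is quantified from ATP by luminescence after 6 h treatment at 37 C with compounds and 1 uM retinol.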

[12] = qHTS assay to identify small molecule antagonists of the retinoic acid receptor (RAR) signaling pathway (AID 1159552; further: nearly all actives have a fitted effect of over 50% in size)
Procedure, shortened: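 Luminescence from a RARE luciferase reporter in C3RL4 cells served as read-out. Cells received compounds together with 1 uM final retinol and incubated 6 hr at 37 C before detection reagent was added for 30 min at room temperature.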

[13] = qHTS assay to identify small molecule agonists of the retinoic acid receptor (RAR) signaling pathway (AID 1159553)
Procedure, shortened: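 Compounds dissolved in DMSO were pinned onto C3RL4 cells seeded the previous day, and plates were held 6 hr at 37 C. RARE-driven luciferase output was then read by luminescence.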

[14] = qHTS assay to identify small molecule antagonists of the estrogen related receptor (ERR) signaling pathway from Tox21 library - cell viability counter screen (AID 1224834); further: nearly all actives have a fitted effect of over 30% in size
Procedure, shortened: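 In this quantitative HTS format, ERR cells receive compounds in DMSO and are incubated for 17.5 h at 37 C. Live-cell protease activity is then detected with CellTiter-Fluor.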

Measured: Potency

O=C(CCCl)NCc1ccccc1
inactive: all assays above

CN1CCN(c2c(F)cc3c(=O)c(C(=O)O)cn(CCF)c3c2F)CC1
inactive: all assays above

Cc1ccsc1C(=CCCN1CCC[C@@H](C(=O)O)C1)c1sccc1C
not listed: [14]
inactive: all other assays above

CCc1nnc(NS(=O)(=O)c2ccc(N)cc2)s1
inactive: all assays above

CC(=O)O[C@H]1CC[C@@]2(C)C(=CC[C@@H]3[C@@H]2CC[C@]2(C)C(C(C)=O)=CC[C@@H]32)C1
inactive: all assays above

NCCC(O)(P(=O)(O)O)P(=O)(O)O
inactive: all assays above

FC(F)(F)C(Cl)(Cl)Cl
inactive: all assays above

CCN(CC)CCNC(=O)COc1ccc(Cl)cc1
inactive: all assays above

CCN1CC(CCN2CCOCC2)C(c2ccccc2)(c2ccccc2)C1=O (centres undefined)
not listed: [14]
inactive: all other assays above

FC(F)(F)C(F)(F)C(F)(F)C(F)(F)C(F)(F)C(F)(F)C(F)(F)C(F)(F)Br
inactive: all assays above

NCCCN1CCN(CCCN)CC1
not listed: [13]
inactive: all other assays above

CCCCC1CCC(=O)O1 (centres undefined)
inactive: all assays above

CC(C)CCCCCCc1ccc(OCCOCCO)cc1
inactive: all assays above

OC[C@H]1O[C@@H](O[C@H]2[C@H](O)[C@@H](O)[C@H](O)O[C@@H]2CO)[C@H](O)[C@@H](O)[C@H]1O
inactive: all assays above

CC(=O)N(CC(O)CN(C(C)=O)c1c(I)c(C(=O)NCC(O)CO)c(I)c(C(=O)NCC(O)CO)c1I)c1c(I)c(C(=O)NCC(O)CO)c(I)c(C(=O)NCC(O)CO)c1I (centres undefined)
inactive: all assays above

COC(=O)/C=C(/C)N
inactive: all assays above

C=C(C)C(=O)OCCOP(=O)(O)O
inactive: all assays above

CCOc1ccc(OCC)c(Cl)c1
inactive: all assays above
